Test results from article PMC3218832.

How the values were obtained:
Assay in all cases: protein binding microarray; high values mean tight binding
Conditions in all cases: dsDNA, one strand shown
RELARELA (p65 homodimer) = RELARELA (p65 homodimer) (Homo sapiens, UniProt Q04206 1-307)
p50p50 homodimer = p50p50 homodimer (Homo sapiens, UniProt P19838 7-356)
p52p52 homodimer = molecular target: T1, p52p52 homodimer (Homo sapiens, UniProt Q00653 4-332)
T1 sequence: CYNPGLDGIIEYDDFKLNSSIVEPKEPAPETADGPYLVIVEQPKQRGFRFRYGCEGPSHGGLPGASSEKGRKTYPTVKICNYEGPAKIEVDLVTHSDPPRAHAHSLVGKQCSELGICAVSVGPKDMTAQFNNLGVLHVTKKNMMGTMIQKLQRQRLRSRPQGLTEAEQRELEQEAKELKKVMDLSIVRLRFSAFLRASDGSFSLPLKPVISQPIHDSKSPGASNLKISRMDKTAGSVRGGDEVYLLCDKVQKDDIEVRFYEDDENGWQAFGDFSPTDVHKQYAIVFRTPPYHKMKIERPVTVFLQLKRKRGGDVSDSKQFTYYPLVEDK

[1] = molecular target: RELA (p65) subunit of heterodimer;p50 subunit (Homo sapiens;Homo sapiens, UniProt Q04206;P19838 1-307;7-356)
[2] = molecular target: RELA (p65) subunit of heterodimer;p52 subunit (Homo sapiens;Homo sapiens, UniProt Q04206;Q00653 1-307;4-332)
RELB subunit;p50 subunit = RELB subunit;p50 subunit (Homo sapiens;Homo sapiens, UniProt Q01201;P19838 120-401;7-356)
RELB subunit;p52 subunit = molecular target: T2, RELB subunit;p52 subunit (Homo sapiens;Homo sapiens, UniProt Q01201;Q00653 120-401;4-332)
T2 sequence 1: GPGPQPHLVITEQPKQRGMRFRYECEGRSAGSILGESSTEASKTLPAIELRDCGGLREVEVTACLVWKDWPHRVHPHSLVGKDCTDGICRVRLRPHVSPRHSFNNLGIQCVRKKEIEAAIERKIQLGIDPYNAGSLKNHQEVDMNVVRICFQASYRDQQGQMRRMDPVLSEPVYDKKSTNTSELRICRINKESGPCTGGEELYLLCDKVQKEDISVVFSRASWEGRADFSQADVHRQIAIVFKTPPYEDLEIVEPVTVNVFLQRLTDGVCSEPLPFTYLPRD
T2 sequence 2: T1 sequence

[3] = molecular target: C-Rel subunit;p50 subunit (Homo sapiens;Homo sapiens, UniProt Q04864;P19838 1-285;7-356)
[4] = molecular target: T3, C-Rel subunit;p52 subunit (Homo sapiens;Homo sapiens, UniProt Q04864;Q00653 1-285;4-332)
T3 sequence 1: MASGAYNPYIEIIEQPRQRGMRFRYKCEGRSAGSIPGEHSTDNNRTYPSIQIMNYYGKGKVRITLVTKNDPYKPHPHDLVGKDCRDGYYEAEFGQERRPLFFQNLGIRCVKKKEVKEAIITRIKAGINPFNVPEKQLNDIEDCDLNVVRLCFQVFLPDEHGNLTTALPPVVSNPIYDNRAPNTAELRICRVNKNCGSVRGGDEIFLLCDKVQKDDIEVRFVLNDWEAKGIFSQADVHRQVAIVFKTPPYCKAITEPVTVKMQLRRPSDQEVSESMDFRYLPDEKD
T3 sequence 2: T1 sequence

Sequence of RELARELA (p65 homodimer) (Q04206 1-307): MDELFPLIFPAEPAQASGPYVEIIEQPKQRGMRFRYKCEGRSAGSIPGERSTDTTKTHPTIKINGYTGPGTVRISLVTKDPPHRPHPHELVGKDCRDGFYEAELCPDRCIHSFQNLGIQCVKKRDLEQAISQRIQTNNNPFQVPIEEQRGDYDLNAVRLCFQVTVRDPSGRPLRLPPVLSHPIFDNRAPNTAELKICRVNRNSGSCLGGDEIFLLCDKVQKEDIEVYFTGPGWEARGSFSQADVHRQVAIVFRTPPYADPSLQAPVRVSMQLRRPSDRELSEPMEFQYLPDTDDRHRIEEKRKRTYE
Sequence of RELA (p65) subunit of heterodimer;p50 subunit (Q04206 1-307, chain 1 of 2): as the sequence (Q04206 1-307) above
Sequence of RELA (p65) subunit of heterodimer;p50 subunit (P19838 7-356, chain 2 of 2): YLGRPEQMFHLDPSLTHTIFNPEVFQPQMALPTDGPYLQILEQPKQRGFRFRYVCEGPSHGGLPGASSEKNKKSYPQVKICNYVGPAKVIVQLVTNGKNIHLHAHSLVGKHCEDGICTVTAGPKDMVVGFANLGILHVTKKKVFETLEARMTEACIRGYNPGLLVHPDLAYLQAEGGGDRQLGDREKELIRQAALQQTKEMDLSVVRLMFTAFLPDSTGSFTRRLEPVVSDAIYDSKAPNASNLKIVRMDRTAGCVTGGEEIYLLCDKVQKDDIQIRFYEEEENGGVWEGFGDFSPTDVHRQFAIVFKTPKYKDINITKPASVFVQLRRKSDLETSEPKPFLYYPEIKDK
Sequence of p50p50 homodimer (P19838 7-356): as the sequence (P19838 7-356, chain 2 of 2) above

| Sequence | binding signal (RELARELA (p65 homodimer)) | binding signal (p50p50 homodimer) | binding signal (p52p52 homodimer) | binding signal [1] | binding signal [2] | binding signal (RELB subunit;p50 subunit) | binding signal (RELB subunit;p52 subunit) | binding signal [3] | binding signal [4] |
| --- | --- | --- | --- | --- | --- | --- | --- | --- | --- |
| AAAGGGATCCC | 0.0658 z-score | -0.302 z-score | 0.0251 z-score | -0.128 z-score | -0.268 z-score | -0.184 z-score | -0.115 z-score | -0.213 z-score | -0.202 z-score |
| GAGGTAGTCCC | 0.343 z-score | 0.907 z-score | 0.506 z-score | 0.436 z-score | 0.326 z-score | 0.57 z-score | 0.233 z-score | 0.447 z-score | 0.318 z-score |
| GAGGTTCTCCC | 0.0177 z-score | 0.0309 z-score | -0.068 z-score | -0.00394 z-score | -0.121 z-score | 0.333 z-score | 0.107 z-score | -0.166 z-score | -0.0434 z-score |
| GAAAGGTTCCC | 0.328 z-score | -0.486 z-score | -0.241 z-score | -0.184 z-score | -0.334 z-score | -0.203 z-score | -0.316 z-score | -0.141 z-score | -0.167 z-score |
| CAAAGCCTCCC | -0.873 z-score | -0.992 z-score | -0.631 z-score | -0.874 z-score | -0.823 z-score | -0.859 z-score | -0.707 z-score | -1.19 z-score | -0.839 z-score |
| CAATACGCCCC | 0.0573 z-score | 0.196 z-score | 0.145 z-score | 0.039 z-score | 0.0537 z-score | 0.204 z-score | 0.503 z-score | 0.297 z-score | 0.13 z-score |
| GGGTTGACCCT | -0.0795 z-score | -0.785 z-score | -0.387 z-score | -0.407 z-score | -0.336 z-score | -0.554 z-score | -0.73 z-score | -0.769 z-score | -0.115 z-score |
| AAATATCTCCC | 0.144 z-score | 0.445 z-score | 0.105 z-score | 0.12 z-score | -0.105 z-score | 0.365 z-score | 0.153 z-score | -0.0256 z-score | -0.0762 z-score |
| GAAATCCTCCT | -0.0844 z-score | -0.961 z-score | -0.613 z-score | -0.658 z-score | -0.961 z-score | -0.979 z-score | -0.866 z-score | -0.982 z-score | -0.715 z-score |
| CAATTCCTCCT | 0.0653 z-score | -1.06 z-score | -0.655 z-score | -0.688 z-score | -0.609 z-score | -0.871 z-score | -0.932 z-score | -0.776 z-score | -0.597 z-score |
| AAATGTATCCT | -0.258 z-score | -1.3 z-score | -0.661 z-score | -0.932 z-score | -0.782 z-score | -0.907 z-score | -0.763 z-score | -1.32 z-score | -0.746 z-score |
| CAAAGTCCCCT | 0.169 z-score | 1.47 z-score | 1.68 z-score | 1.79 z-score | 1.67 z-score | 2.07 z-score | 1.96 z-score | 1.43 z-score | 1.57 z-score |
| AAGTATGCCCC | 0.441 z-score | 0.0869 z-score | -0.0889 z-score | 0.289 z-score | 0.0585 z-score | 0.197 z-score | 0.2 z-score | 0.628 z-score | 0.354 z-score |
| GGAGGATCCCC | 0.374 z-score | 1.03 z-score | 1.19 z-score | 1.54 z-score | 1.22 z-score | 1.27 z-score | 0.916 z-score | 1.15 z-score | 0.899 z-score |
| GAAGACCTCCT | -0.649 z-score | -2.61 z-score | -0.857 z-score | -0.905 z-score | -0.909 z-score | -1.23 z-score | -0.869 z-score | -1.61 z-score | -0.944 z-score |
